Source: PubChem (National Center for Advancing Translational Sciences (NCATS))
Tau fluor counter: counter-screen for tau fibril formation inhibitors; Potency, µM (titrated, usually from 57.7 µM); 280,000 tested, 0.93% active; AID 1463; tau K18 P301L Alexa594 fluorescence, heparin fibrillization; note: nearly all actives have a fitted effect of over 55% in size
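Human K18 P301L tau (15 uM unlabeled plus 0.24 uM Alexa 594-labeled, final) in 100 mM sodium acetate pH 7 was mixed with compound and 20 uM heparin and incubated 6 hr at 37 C.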
Tau FP inhib: tau fibrillization inhibition (FP); K18 P301L tau heparin fibrillization, Alexa594 FP, 6 h; Potency, µM (doses to about 57.7 µM), hits mostly inhibitors; P10636; 280,000 tested, 0.39% active; note: nearly all actives have a fitted effect of over 55% in size
Target sequence (P10636 561-689 P618L limits assumed): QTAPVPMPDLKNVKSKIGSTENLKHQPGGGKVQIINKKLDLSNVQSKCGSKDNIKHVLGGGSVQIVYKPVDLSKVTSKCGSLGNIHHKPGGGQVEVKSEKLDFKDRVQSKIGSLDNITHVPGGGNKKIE
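Heparin (20 uM) drove fibril formation of recombinant tau K18 P301L, 15 uM unlabeled with 0.24 uM Alexa 594 label, for 6 hr at 37 C in 100 mM sodium acetate pH 7. Fluorescence polarization (555/632 nm) read 1 hr after 30 uM ThT.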
RORgamma inh: inhibitors of mouse ROR gamma transcriptional activity. Potency, µM (titrated, usually from 53.6 µM), actives largely listed as inhibitors. AID 2551. Drosophila S2 Gal4-RORgamma UAS-luciferase reporter, 20 h. P51450. 310,000 tested, 5.4% active; note: nearly all actives have a fitted effect of over 60% in size
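Drosophila S2 cells stably expressing Gal4-DBD/mouse RORγ fusion under metallothionein promoter plus UAS-luciferase; compound 1 h, then 700 uM CuSO4 induction for 20 h at ambient temperature; inhibition read as reduced luminescence.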
Tau ThT inhib: tau fibrillization inhibition (ThT binding). P10636. recombinant tau K18 P301L (four-repeat tau fragment), heparin-induced fibrillization, ThT fluorescence. Potency, µM (series often up to 57.4 µM), actives largely listed as inhibitors. 270,000 tested, 2.1% active. AID 1460; note: nearly all actives have a fitted effect of over 55% in size
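In this qHTS, human K18 P301L tau is incubated with compound and heparin for 6 hr at 37 C, and Thioflavin T fluorescence then reports fibril load.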
VP16 counter: Gal4-VP16 reporter inhibition counter-screen; Drosophila S2 Gal4-VP16 UAS-luciferase, luminescence, 20 h; Potency, µM (top dose mostly 53.6 µM), most hits filed as inhibitors; 310,000 tested, 3.5% active;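 note: Gal4-VP16 expression switched on by copper sulfate through the metallothionein promoter; nearly all actives have a fitted effect of over 50% in size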
Large screens that a line does not name were inactive; [ ] = another dose, or the depositor's remark. A selection: hits, their analogues and other compounds. The true share with any hit is near 7.3%. Calls come from the whole dose curve; as a rule, active = well fitted curve in the direction sought with a large enough effect; inconclusive = small, poorly fitted or top-dose-only effect, or another doubt; inactive = no such curve, though single readings can be large; an effect the other way counts as inactive or inconclusive.

Cc1ccc(C)c(N2C(=N)S/C(=C\c3ccc(-c4ccccc4C(=O)O)o3)C2=O)c1	Tau ThT inhib inconclusive
Cc1ccc(-c2nc(C(=O)NCc3ccccc3Cl)c3n2CCCCC3)cc1	none (no result: RORgamma inh, VP16 counter)
CC[C@H](C)[C@H](N)C(=O)N[C@H](C(=O)N[C@@H](CO)C(=O)N[C@@H](C)C(=O)N[C@H](C(=O)N[C@H](C(=O)NCC(=O)N[C@H](C(=O)N[C@@H](CC(C)C)C(=O)O)[C@@H](C)CC)C(C)C)C(C)C)[C@@H](C)CC	none (no result: Tau fluor counter, Tau FP inhib, Tau ThT inhib)
Cc1cc(C)n2nc(-c3ccc(Cl)cc3)cc2n1	none (no result: Tau fluor counter, Tau FP inhib, Tau ThT inhib)
O=C(Nc1cccc(-c2nc3ccccc3o2)c1)C(F)(F)F	Tau FP inhib inconclusive (no result: RORgamma inh, VP16 counter)
C(#Cc1ccccc1)C[N+]1(CC#Cc2cccc3ccccc23)CCCC1	Tau ThT inhib inconclusive, VP16 counter 15.8µM
Clc1ccc(-c2nc(-c3cc4cc(Cl)ccc4o3)cs2)cc1	none
O=C(/C=C/c1ccco1)NC(=S)Nc1ccc(N2CCOCC2)c(Cl)c1	RORgamma inh 1.78µM, Tau ThT inhib inconclusive
CCOC(=O)C1=C(C)N=c2s/c(=C\c3ccc(O)c([N+](=O)[O-])c3)c(=O)n2C1c1ccccc1OC (centres undefined)	RORgamma inh inconclusive (no result: Tau fluor counter, Tau FP inhib, Tau ThT inhib)
Cc1cc(N2CCCC2)ccc1/C=C1\NC(=S)N(C)C1=O	Tau fluor counter inconclusive, Tau ThT inhib inconclusive, VP16 counter 2.51µM
Cc1cc(C)cc(NC(=O)Nc2ccc3nc(N4CCN(C)CC4)cc(C)c3c2)c1	Tau fluor counter 7.94µM[quencher], Tau FP inhib inconclusive, Tau ThT inhib inconclusive (no result: RORgamma inh, VP16 counter)
COC(=O)c1sccc1NC(=O)Nc1cc(C)cc(C)c1	VP16 counter inconclusive (no result: Tau fluor counter, Tau FP inhib, Tau ThT inhib)
O=C(c1ccc2c(c1)OCO2)[C@@H]1[C@@H]2C(=O)N(C3CCCCC3)C(=O)[C@@H]2C2c3ccccc3C=CN21 (some centres undefined)	Tau fluor counter inconclusive, Tau FP inhib inconclusive, Tau ThT inhib 28µM
O=C(Nc1ccc([N+](=O)[O-])cc1)C(=O)Nc1cccc(C(=O)O)c1	RORgamma inh 0.35µM, Tau ThT inhib inconclusive, VP16 counter 1µM
CC1C2CC(C/C2=N/NC(=O)c2cccs2)C1(C)C (centres undefined)	RORgamma inh inconclusive, VP16 counter 2µM
CC(C)c1ccc(C2CC(c3ccc(Br)cc3)=NN2C(N)=S)cc1 (centres undefined)	RORgamma inh 1.78µM, VP16 counter 5.62µM
C/C(=N\NC(=S)NCc1ccccc1)c1ccc2c(c1)OCCO2	RORgamma inh 2.8µM, VP16 counter 8.9µM
COc1ccc(/C=N/NC(=O)CCn2cnc3ccccc32)cc1	RORgamma inh 12.6µM, Tau ThT inhib inconclusive, VP16 counter inconclusive
CCN1CCN(C(=S)NC(=O)c2cccs2)CC1	RORgamma inh 6.3µM, VP16 counter inconclusive (no result: Tau fluor counter, Tau FP inhib, Tau ThT inhib)
Cc1ccc(N/C=C/c2onc(C)c2[N+](=O)[O-])cc1	Tau ThT inhib 0.63µM
CC(=O)c1cccc(NC(=O)c2cccc3ccccc23)c1	none (no result: Tau fluor counter, Tau FP inhib, Tau ThT inhib)
CC(=O)OC[C@@H]1O[C@H](C/C=N\O[C@@H](C)CN2CCCc3nc(C)c(C)cc32)C=C[C@@H]1OC(C)=O	none
CC1CCc2cc(F)ccc2N1S(=O)(=O)c1ccc(F)cc1 (centres undefined)	RORgamma inh 10µM (no result: Tau fluor counter, Tau FP inhib, Tau ThT inhib)
O=C(NC(=S)N1CCN(c2nc(-c3ccccc3)cs2)CC1)c1cncc(Br)c1	RORgamma inh 0.22µM, Tau ThT inhib inconclusive, VP16 counter 0.22µM
CCCn1nc([N+](=O)[O-])c(C(C#N)c2nc3ccccc3s2)c(Cl)c1=O (centres undefined)	Tau fluor counter 5.01µM[quencher], Tau FP inhib 17.8µM, Tau ThT inhib 3.98µM, VP16 counter inconclusive
COc1ccc(C(=O)NNc2ncnc3c2cnn3-c2ccc(C)cc2C)cc1	none (no result: RORgamma inh, VP16 counter)
Cc1ccc(-c2cc(C(=O)n3cnc4ccccc43)c3ccccc3n2)cc1C	RORgamma inh 10µM, Tau ThT inhib inconclusive, VP16 counter 13µM
Cc1ccc2nc(-c3cc(N)cc(N)c3)oc2c1	Tau fluor counter inconclusive, RORgamma inh 2.8µM, Tau ThT inhib inconclusive, VP16 counter inconclusive
COc1ccc(N/C=C2\C(=O)CCc3c2oc2cc(Cl)c(O)c(Cl)c32)cc1	Tau fluor counter inconclusive, Tau ThT inhib 2.5µM
COc1ccc(Cl)cc1NC(=O)CN1CCN(S(=O)(=O)N2CCCCC2)CC1	none (no result: Tau fluor counter, Tau FP inhib, Tau ThT inhib)
COc1ccc(-c2n[nH]c(C)c2-c2ccc(Cl)cc2)c(O)c1	Tau fluor counter 20µM[quencher], RORgamma inh 4µM, Tau ThT inhib inconclusive, VP16 counter 7.1µM
NS(=O)(=O)c1cc2c(cc1Cl)NC(c1ccccc1OCC(=O)O)NS2(=O)=O (centres undefined)	none (no result: Tau fluor counter, Tau FP inhib, Tau ThT inhib)
